Screens as filed in PubChem BioAssay.
Autofluor counter – counter-screen for toxin protease inhibitors: compound fluorescence; fluorescence intensity (test concentration not listed); AID 624483; 360,000 compounds, 3.1% hits; compound autofluorescence counterscreen, microsphere flow cytometry; hits give high values; in the data active = fluorescence intensity above about 16000
3CLpro inhibitor – SARS-CoV 3CLpro protease inhibition | P0C6X7 | recombinant SARS-CoV 3CLpro, quenched FRET peptide cleavage | inhibition, % at 6 µM | AID 1706 | 290,000 compounds, 0.14% hits; in the data active = inhibition above about 12%
Anthrax LF prot – inhibitors of Bacillus anthracis lethal factor protease; P15917; multiplex microsphere protease cleavage assay, LF; inhibition, % at 10 µM; 360,000 compounds, 0.12% hits; AID 588501; also: plate controls were buffer without enzyme for full effect and enzyme alone for no effect
Target sequence (P15917 whole entry, looked up): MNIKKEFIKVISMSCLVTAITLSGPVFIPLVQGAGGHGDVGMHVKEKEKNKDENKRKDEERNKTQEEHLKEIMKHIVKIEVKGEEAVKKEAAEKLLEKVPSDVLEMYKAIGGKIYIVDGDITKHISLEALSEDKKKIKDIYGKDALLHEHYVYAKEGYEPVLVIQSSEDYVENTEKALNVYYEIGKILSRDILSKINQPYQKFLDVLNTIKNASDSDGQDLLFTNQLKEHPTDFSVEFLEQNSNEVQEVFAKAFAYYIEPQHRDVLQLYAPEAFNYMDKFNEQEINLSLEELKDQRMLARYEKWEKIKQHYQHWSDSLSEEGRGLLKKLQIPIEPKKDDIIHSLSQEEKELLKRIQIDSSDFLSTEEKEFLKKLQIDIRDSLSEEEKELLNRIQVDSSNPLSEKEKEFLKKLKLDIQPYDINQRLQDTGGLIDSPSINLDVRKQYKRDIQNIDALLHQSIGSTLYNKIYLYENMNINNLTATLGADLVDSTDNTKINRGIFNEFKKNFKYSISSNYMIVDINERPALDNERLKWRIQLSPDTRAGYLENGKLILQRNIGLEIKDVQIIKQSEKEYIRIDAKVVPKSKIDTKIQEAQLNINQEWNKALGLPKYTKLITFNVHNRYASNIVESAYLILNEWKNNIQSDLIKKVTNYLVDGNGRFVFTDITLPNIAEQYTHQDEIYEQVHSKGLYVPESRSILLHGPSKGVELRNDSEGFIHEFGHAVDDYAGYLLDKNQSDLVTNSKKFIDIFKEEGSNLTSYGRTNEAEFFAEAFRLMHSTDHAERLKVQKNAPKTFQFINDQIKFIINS
DUSP3 inh – blocks human VHR1 dual specificity phosphatase | inhibition, % at 13.3 µM | 290,000 compounds, 0.52% hits | P51452 | recombinant VHR phosphatase, pNPP absorbance; in the data active = inhibition above about 50%
BoNT-A LC inh2 – blocks Botulinum neurotoxin A light chain protease; multiplex microsphere protease substrate cleavage, flow cytometry; inhibition, % at 10 µM; 360,000 compounds, 0.17% hits; AID 588499; also: plate controls were buffer without enzyme for full effect and enzyme alone for no effect
BoNT F protease – inhibitors of Botulinum neurotoxin F light chain protease; Multiplex microsphere protease cleavage assay, flow cytometry; inhibition, % at 10 µM; 360,000 compounds, 0.22% hits; in the data active = inhibition above about 35%, passing the limit was not always enough; also: plate controls were buffer without enzyme for full effect and enzyme alone for no effect
BoNT-A LC CP2 – blocks botulinum neurotoxin A light chain protease. 150 compounds, 10% hits. multiplex microsphere protease cleavage assay, flow cytometry. shares compounds with BoNT-A LC inh2. inhibition, % at 10 µM; in the data active = inhibition above about 24%
LF protease CP2 – Bacillus anthracis lethal factor protease inhibition. shares compounds with BoNT-A LC inh2. multiplex microsphere protease cleavage assay. inhibition, % at 10 µM. 150 compounds, 7% hits. AID 602327; in the data active = inhibition above about 25%
BoNTF LC inh 2 – blocks botulinum neurotoxin F light chain protease | shares compounds with BoNT-A LC inh2 | 150 compounds, 7% hits | multiplex microsphere protease cleavage assay, flow cytometry | inhibition, % at 10 µM; in the data active = inhibition above about 25%
Starred values were filed as active, the others as inactive; u = inconclusive; x = not tested or not shown; + = active, no number. Compounds with a hit are over-represented: about 3.9% of the library has one in this group of screens. Rule as the data show it, unless noted: active = inhibition above about 30%; inconclusive = no clear call, values can overlap the other calls; inactive = below that.

SMILES | Autofluor counter | 3CLpro inhibitor | Anthrax LF prot | DUSP3 inh | BoNT-A LC inh2 | BoNT F protease | BoNT-A LC CP2 | LF protease CP2 | BoNTF LC inh 2
COc1ccc(-c2nc3cc(C)c(Br)c(C)n3c2Cc2ccsc2)cc1OC | 4388 | x | 0.4 | x | 2.1 | -4.4 | 3.3 | -1.5 | -7.0
COc1cccc(C(=O)OCC(=O)c2c[nH]c3ccccc23)c1O | 4429 | 4.5 | -2.1 | 25.8 | 0.6 | -5.5 | 9.5 | 13.4 | 37.3*
COc1ccc(C(=O)NCCc2nnc3ccc(SCC(=O)Nc4ccccc4F)nn23)cc1 | 4407 | 1.1 | -6.5 | 17.9 | 0.3 | -1.2 | x | x | x
CCN(CC)c1ccc2cc(C(=O)c3cccs3)c(=O)oc2c1 | 5733 | x | 32.6* | x | 53.5* | 32.2 | 21.9 | 20.9 | 16.4
Cc1ccc(C)c(Cn2nnc3c(=O)[nH]c(C4CCN(C(=O)c5ccco5)CC4)nc32)c1 | 3710 | 4.5 | -14.0 | -2.7 | 0.2 | -2.3 | x | x | x
Cc1c(NC(=O)c2cccc(NC(=O)Cc3c(F)cccc3Cl)c2)c(=O)n(-c2ccccc2)n1C | 2960 | x | -3.2 | x | -0.3 | -2.0 | x | x | x
O=C(NCc1nnnn1-c1ccc(F)cc1)c1ccc([N+](=O)[O-])o1 | u | x | 1.1 | x | -4.3 | -18.4 | x | x | x
Cc1cc2nc(-c3cccc(Cl)c3)c(Cc3ccsc3)n2c(C)c1Br | 6217 | x | 2.8 | x | 2.9 | -6.3 | 9.2 | -5.0 | 2.5
CCN(CC)c1ccc(C=Nc2cccc(S(=O)(=O)N3CCOCC3)c2)c(O)c1 | 3355 | x | 45.5* | x | 51.0* | 17.4 | 16.2 | 13.9 | 4.7
COc1ccc(-c2nc3cc(C)c(Br)c(C)n3c2Cc2ccccc2C(F)(F)F)cc1OC | 5906 | x | -8.5 | x | 1.0 | -6.6 | 2.4 | -1.5 | -1.5
COc1ccccc1C(CNC(=O)c1ccc(C)c(S(=O)(=O)N2CCCCC2)c1)N1CCCC1 (configuration not stated) | 71619* | x | -2.3 | x | -89.1 | -12.3 | -7.0 | 2.0 | 25.0*
N/C(=N\OC(=O)CSc1ccccc1)c1ccncc1 | 5604 | -1.0 | -8.5 | 25.7 | -0.2 | 14.0 | x | x | x
O=C(C[n+]1ccc(C(=O)c2ccccc2)cc1)Nc1ccccc1OC(F)F | 2711 | x | 64.5* | x | 54.9* | 32.4 | 2.5 | 2.5 | -4.0
COC(=O)c1ccccc1-c1c2ccc(=N)cc-2oc2cc(N)ccc12 | 34738* | x | 61.4* | x | 9.3 | 61.8* | 15.4 | -9.3 | -35.1
C/C(=N\N1CCN(c2ccccc2)CC1)c1ccc(O)cc1 | 3790 | -4.5 | 4.5 | 76.8 | -4.3 | -3.7 | x | x | x
Cc1cc2cc(CNC(=O)Nc3ccc(Cl)c(Cl)c3)ccc2n1C | 2226 | -1.2 | -116.7 | 12.0 | 35.3* | -122.8 | 10.3 | -5.7 | -38.1
Cc1cccc2c1NC1(CCCC1)CC2C (configuration not stated) | 4778 | 4.1 | -6.3 | -2.5 | 6.7 | + | 2.9 | -1.7 | +
COc1ccc(C(CNC(=O)c2cc(S(=O)(=O)N3CCCCC3)ccc2C)N2CCCC2)cc1 (configuration not stated) | 19413* | x | 10.2 | x | -4.4 | 44.9* | -13.0 | 2.8 | 35.3*
COc1ccc(C(CNC(=O)c2cccc(S(=O)(=O)N3CCCCC3)c2)N2CCCC2)cc1 (configuration not stated) | 9930 | x | -4.0 | x | -4.6 | 8.8 | 0.2 | -1.8 | -1.7
COc1ccc(C(CNC(=O)c2ccc(OC)c(S(=O)(=O)N3CCCC3)c2)N2CCCC2)cc1 (configuration not stated) | 21380* | x | 0.7 | x | -12.4 | 40.3* | -17.3 | 2.2 | 23.7
CCN(CC)c1ccc2cc(S(=O)(=O)c3ccc(Cl)cc3)c(=O)oc2c1 | 3309 | -4.3 | 42.2* | 0.2 | 67.5* | 21.0 | 26.3* | 25.4* | 15.2
CCOC(=O)C1CCN(C(=O)/C=C/c2ccc3c(c2)OCO3)CC1 | 4344 | 3.6 | 10.7 | -7.4 | -2.0 | -12.9 | x | x | x
CC(OC(=O)CN(C)S(=O)(=O)c1ccc(Cl)cc1)C(=O)Nc1cccc(Cl)c1 (configuration not stated) | 10400 | 2.9 | -5.0 | 24.4 | -0.9 | 5.3 | x | x | x
COc1ccc(-c2cc3c(c4c2ccn4C)C2CCC3C2)cc1 (configuration not stated) | 3998 | x | -1.7 | x | 14.0 | -22.5 | 2.0 | 2.9 | 2.7
CCOc1ccc(CC(=O)NCc2ccc3c(c2)cc(C)n3C)cc1 | 2221 | 9.8 | -7.5 | -7.0 | 81.2* | -29.3 | 2.8 | -0.7 | 5.2
SMILES | Autofluor counter | 3CLpro inhibitor | Anthrax LF prot | DUSP3 inh | BoNT-A LC inh2 | BoNT F protease | BoNT-A LC CP2 | LF protease CP2 | BoNTF LC inh 2
Cc1onc(-c2ccccc2Cl)c1C(=O)NCc1ccc2c(c1)cc(C)n2C | 2004 | x | -75.4 | 18.1 | 83.0* | -87.3 | 48.7* | 19.8 | -40.3
COC(=O)Cc1c(C)c2ccc(OC(=O)c3ccco3)cc2oc1=O | 3265 | 2.4 | -3.9 | -7.0 | 0.4 | 5.5 | x | x | x
O=C(Nc1ccncc1)Nc1cccc(C(F)(F)F)c1 | 4593 | -1.1 | -2.0 | 5.9 | -1.7 | 0.6 | x | x | x
CCOC(=O)C1=C(C)NC(=S)NC1c1ccc(OCC(=O)N2CCCCC2)cc1 (configuration not stated) | 5728 | -3.5 | -1.2 | 14.4 | -1.7 | 1.0 | x | x | x
Cc1cc2nc(-c3cccc(Br)c3)c(Cc3ccsc3)n2c(C)c1Br | 4588 | x | -6.7 | x | 0.8 | -8.4 | 3.9 | 1.1 | 7.2
O=S(=O)(NCc1ccc(F)cc1)c1ccccc1Br | 3693 | x | -1.6 | x | -0.8 | -10.4 | x | x | x
CC1CN(C(=O)CCC(=O)NCCCc2ccccc2)c2ccccc2O1 (configuration not stated) | 5357 | 0.7 | -3.7 | 25.1 | -0.5 | -6.2 | x | x | x
CCN(CC)c1ccc(-c2sc(Nc3ccccc3)n[n+]2-c2ccc(F)cc2)cc1 | 17190* | -2.9 | 43.5* | -26.0 | 27.2 | 1.0 | 6.8 | 14.5 | 2.9
CCC(Sc1ncccc1Nc1ccccn1)C(=O)O (configuration not stated) | 5218 | x | 0.9 | x | 0.8 | -0.5 | x | x | x
CCC(=O)Nc1cc(-c2nn(C)c(=O)c3ccccc23)ccc1N1CCCCC1 | 3552 | -6.0 | -2.1 | 24.6 | 0.5 | -4.7 | x | x | x
CCCCn1c(O)c(C(C)=NCCc2c[nH]c3ccccc23)c(=O)[nH]c1=O | 5010 | 8.3 | 0.7 | 0.0 | -3.1 | u | x | x | x
Cc1cccc(NC(=O)NCc2ccc3[nH]c(C)cc3c2)c1 | 2613 | 0.9 | -86.7 | 11.9 | 49.5* | -97.2 | 3.0 | 1.1 | 12.0
COc1ccccc1Cc1c(-c2ccc(C#N)cc2)nc2c(Cl)cc(C(F)(F)F)cn12 | 10081 | x | 8.3 | x | 9.3 | 1.0 | 11.2 | 3.2 | 0.7
COc1cccc(-c2cc3c(c4c2ccn4C)C2CCC3C2)c1 (configuration not stated) | 4290 | x | 2.4 | x | 17.7 | -22.2 | 10.1 | 2.1 | -13.9
COc1ccc(C(=O)NCc2ccc3c(c2)cc(C)n3C)cc1 | 1203 | -3.9 | -37.4 | 7.4 | 94.9* | -82.5 | 8.5 | 8.6 | 13.0
O=C(NC1CCCC1)C(c1ccncc1)N(C(=O)Cc1cccs1)c1ccc(F)cc1 (configuration not stated) | 5866 | -1.7 | -2.5 | 14.4 | -0.1 | -5.0 | x | x | x
